HT1080NT lethal = kills 2HG-producing HT-1080-NT fibrosarcoma cells; Potency, µM (top dose mostly 46.1 µM), without a hit: at the highest dose activity, negative = less viability, actives largely listed as cytotoxic; AID 686970; HT-1080-NT fibrosarcoma viability, CellTiter-Glo ATP luminescence, 48 h; 360,000 compounds, 1.6% hits;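 note: NT is the 2HG producing partner of a matched IDH1 knockdown line; potency is the fitted concentration of half-maximal effect; 0% = DMSO-treated cells and -100% = media-only wells without cells; nearly all actives have a fitted effect of over 55% in size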
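Read-out is CellTiter-Glo luminescence after 10 minutes at room temperature, following 48 hours' compound treatment of HT-1080-NT cells (750 cells/well, RPMI, 5% FBS, 37 degrees C).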
HT1080 IDH1KD tx = kills HT-1080 cells with IDH1 knockdown. HT-1080 IDH1 knockdown viability, ATP luminescence, 48 h. Potency, µM (top dose mostly 46.1 µM), inactives show at the highest dose activity, negative = toxicity, usual class: cytotoxic. 360,000 compounds, 2% hits. AID 686971;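 note: potency is the fitted concentration of half-maximal effect; 0% = DMSO wells and -100% = cell-free medium wells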
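Luminescent ATP read-out (CellTiter-Glo, 10 min at room temperature) after 48 h compound exposure at 37 °C gave viability of IDH1-knockdown HT-1080 cells. Activity was normalised to DMSO and cell-free wells, then fitted as concentration-response curves.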
DT40 TDP1 CPT = growth inhibition of DT40 Tdp1-/-;hTDP1 cells with camptothecin (screen for TDP1 inhibitors) | 420,000 compounds, 12% hits | Potency, µM (highest dose often 46.2 µM), for the others: top-dose activity change, negative = growth inhibition, hits mostly inhibitors | chicken DT40 Tdp1-/-;hTDP1 cells + 20 nM CPT, ATP luminescence, 48 h; note: potency is the fitted concentration of half-maximal effect; nearly all actives have a fitted effect of over 55% in size
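Cell growth measured by CellTiter-Glo luminescence after a minimum 48 h, 37 C compound exposure with 20 nM CPT in Tdp1-knockout DT40 cells stably expressing hTDP1, seeded 400/well; qHTS titration format.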
TDP1 cell noCPT = qHTS for Inhibitors of human tyrosyl-DNA phosphodiesterase 1 (TDP1): qHTS in cells in absence of CPT; DT40 Tdp1-/- hTDP1 cells, no CPT, ATP luminescence, 48 h; Potency, µM (doses to about 46.2 µM), for inactives: at the highest dose activity change, negative = growth inhibition, hits mostly inhibitors; 420,000 compounds, 15% hits; AID 686978, 2013; note: potency is the fitted concentration of half-maximal effect; nearly all actives have a fitted effect of over 55% in size
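Growth of hTDP1-complemented DT40 Tdp1-knockout cells is measured by ATP luminescence after at least 48 hr compound exposure at 37 °C, with DMSO substituting for the 20 nM CPT used in the parallel screen.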
IL1B secr inh = blocks inflammasome-driven IL-1 beta release; activity change, % at 57.5 µM; THP-1 LPS/ATP IL-1B secretion, AlphaLISA, 16 h; active compounds read low; AID 743279; 360,000 compounds, 4.7% hits; in the data active = activity change below about -50%; inconclusive = mostly about -30% to -49%
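Secreted IL-1B measured by AlphaLISA bead assay after 16 h compound exposure of THP-1 cells; compounds (final up to 57.5 uM) added 1 h before LPS (250 ng/mL) and ATP (1.25 mM) stimulation; lower signal means less secretion.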
ELG1 DNA repair = ELG1-dependent DNA repair inhibition | Potency, µM (highest dose often 46.1 µM), for inactives: top-dose activity change, negative = inhibition, hits mostly inhibitors | HEK293T ELG1-luciferase reporter, luminescence, 16 h; DNA damage induced by 5-fluorouridine | 330,000 compounds, 2.3% hits | AID 504467; note: potency is the fitted concentration of half-maximal effect; nearly all actives have a fitted effect of over 55% in size
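Reporter activity after DNA damage by 5-fluorouridine is monitored. Compound-treated cells incubate 16 hr at 37 °C, then ONE-Glo is added for 30 min before luminescence reading.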
Active calls of the source: *; ? = inconclusive; · = not tested or not shown; [ ] = dose if it differs, or a comment. An excerpt weighted towards active compounds, which were near 19% of everything screened. Unless noted, calls come from the whole dose curve; as a rule, active = well fitted curve in the direction sought with a large enough effect; inconclusive = small, poorly fitted or top-dose-only effect, or another doubt; inactive = no such curve, though single readings can be large; an effect the other way counts as inactive or inconclusive. Unless noted, % is set by controls: 0 for no effect and ±100 for the full control effect.

SMILES	HT1080NT lethal	HT1080 IDH1KD tx	DT40 TDP1 CPT	TDP1 cell noCPT	IL1B secr inh	ELG1 DNA repair
CCCCNCCCOc1cccc(Cl)c1Cl	?	?	15µM*	?	-64*	26%
Cc1cccc(N2CCN(C(=O)C3CCN(S(=O)(=O)c4c(C)noc4/C=C/c4ccccc4F)CC3)CC2)c1C	·	·	-23%	?	·	·
O=C(c1ccc(Cl)nc1)N1CCN(S(=O)(=O)c2ccccc2)CC1	1%	-2%	-11%	10%	-12	-9%
COc1ccc(CCC(=O)NC2CCCCC2)cc1	10%	18%	-6%	15%	5	-3%
Cc1ccc(-c2nc3scc(CCNS(=O)(=O)c4ccc(F)c(C)c4)n3n2)cc1	·	·	?	21µM*	·	·
COc1cc(/C=N/Nc2ncnc3sc4c(c23)CCC4)ccc1O	-23%	?	?	?	-27	?
C#CC(C)OCC1CNC(=S)O1 (stereo not drawn)	13%	5%	1%	-7%	2	·
COc1ccc(-c2[nH]c(-c3ccc(F)cc3)nc2SCC(=O)NC2CCCC2)cc1	-17%	-29%	?	?	-14	?
CC(=O)Nc1cccc(NC(=O)c2cc3ccccc3o2)c1	-9%	-11%	16µM*	21µM*	-3	?
O=C(Cn1c(=O)ccc2cc(S(=O)(=O)N3CCCC3)ccc21)Nc1ccccc1	·	·	?	-4%	·	·
O=C(O)C1Nc2ccccc2C2C=CCC12 (stereo not drawn)	·	·	?	-10%	·	·
O=C(COc1ccccc1)NC1CC(=O)N(c2ccc3c(c2)OCCO3)C1 (stereo not drawn)	·	·	10%	3%	·	·
COc1nc(C#N)nc(N2CCCC2)n1	·	·	?	16µM*	·	·
CCCCNC(=S)NNC(=O)c1cc(-c2cccnc2)nc2ccccc12	0%	3%	-15%	-16%	16	-2%
COc1ccc(-c2cnc3n2CCCCC3)cc1	0%	-6%	?	23µM*	-14	0%
Cc1ccc([C@H]2C[C@H](O)[C@@H](n3cc(C4CC4)nn3)CN2Cc2cccs2)cc1	-21%	-1%	9.2µM*	12µM*	-25	·
CCOC(=O)c1c(S(=O)(=O)N2CCCC(C(=O)N3CCN(c4ccc(F)cc4)CC3)C2)c(C)n(C)c1C (stereo not drawn)	·	·	23µM*	?	·	·
CCOc1ccc(C(=O)COC(=O)Cc2n[nH]c(=O)c3ccccc23)cc1	6.5µM*	5.2µM*	0.92µM*	0.73µM*	38	?
O=c1c2ccccc2nc(COc2ccccc2)n1/N=C/c1ccc(O)c(O)c1	4%	-12%	15µM*	10µM*	-27	?
CCN(CC)CCCNC(=O)c1c(C)oc2ncnc(N3CCOCC3)c12	·	·	8%	5%	·	·
CC(C)(C)OC(=O)N1CCC(CC2CC(c3ccccc3)=NO2)(C(=O)O)CC1 (stereo not drawn)	5%	7%	-3%	-11%	54	·
COc1ccc(-c2csc(N(Cc3ccccc3)C(=O)COc3ccc(Cl)cc3)n2)cc1	-2%	-6%	21µM*	18µM*	11	?
CCCc1cc(=O)oc2cc(C)c(CN3CCCC3)c(O)c12	-2%	4%	?	16µM*	39	0%
COc1ccc(CNCC(O)(c2ccccc2)c2ccc(Cl)cc2)cc1 (stereo not drawn)	?	-26%	?	21µM*	0	-14%
CC(C)Cn1c(SCC(=O)Nc2cccnc2Cl)nnc1-c1ccco1	12%	16%	-3%	-5%	?	-3%
SMILES	HT1080NT lethal	HT1080 IDH1KD tx	DT40 TDP1 CPT	TDP1 cell noCPT	IL1B secr inh	ELG1 DNA repair
CCN1CCN(c2nc(-c3ccccc3)nc3ccccc23)CC1	-13%	-14%	?	29µM*	-65*	-19%
O=C(CNc1cccc(S(=O)(=O)N2CCCCCC2)c1)Nc1cccc([N+](=O)[O-])c1	?	?	?	23µM*	-25	?
CNC(=O)COC(=O)c1cc(-c2ccco2)nc2ccccc12	0%	-6%	15µM*	?	17	5%
CCNC(=O)c1c(NC(=O)c2cc(=O)c3ccc(C)c(C)c3o2)sc2c1CCCC2	·	·	11%	-14%	·	·
O=C(NC1(N2CCOCC2)CC1)c1ccc(Cl)cc1	5%	-1%	-3%	-5%	-2	0%
O=C(c1cc2ccc3cccnc3c2[nH]1)N1CCCCC1	·	·	?	-29%	·	·
COc1ccc(C(C[N+](=O)[O-])c2c(C)cc3ccccn23)cc1 (stereo not drawn)	?	?	10µM*	18µM*	-7	-10%
Cc1ccc(NC(=O)c2ccccc2N2C(=O)C3C4C=CC(C5CC45)C3C2=O)cc1C (stereo not drawn)	-4%	-9%	21µM*	?	-13	2%
CC(=O)c1ccc(N2CCN(S(=O)(=O)c3ccc(-c4cc(C(F)(F)F)on4)s3)CC2)cc1	·	·	-28%	?	·	·
COc1ccc(NC(=O)CSc2nnc(-c3ccccc3C)n2N)cc1	3%	0%	16µM*	21µM*	-1	7%
Cc1ccc(S(=O)(=O)N2CCN(C(=O)C3COc4ccccc4O3)CC2)cc1C (stereo not drawn)	-2%	0%	-24%	-25%	-9	-16%
Cc1nc(C(=O)NC2CC2)sc1C1(C)CC(c2ccccc2)=NO1 (stereo not drawn)	2%	-7%	-16%	-22%	1	15%
CCC(=O)N1CCc2cc(S(=O)(=O)CCC(=O)N(C)c3ccc(OC)cc3)ccc21	0%	1%	-5%	3%	-21	17%
CC(=O)Oc1cccc(C)c1	·	·	13%	-9%	·	·
CCS(=O)(=O)N1CCC(NC(=O)C(Cc2cccc(OC)c2OC)NC(C)=O)CC1 (stereo not drawn)	12%	20%	-4%	3%	5	0%
